# Laboratory results taken from PubChem BioAssay.
# Molecular target: Left-right determination factor 2 (Homo sapiens) (UniProt O00292)
# Experiment: small molecules binding LEFTY2 protein – biochemical, small-molecule microarray, 635 nm fluorescence scan, primary screen (AID 1110)
# Conditions: higher = more signal
# Sequence of Left-right determination factor 2 (Homo sapiens) (O00292 whole entry, looked up): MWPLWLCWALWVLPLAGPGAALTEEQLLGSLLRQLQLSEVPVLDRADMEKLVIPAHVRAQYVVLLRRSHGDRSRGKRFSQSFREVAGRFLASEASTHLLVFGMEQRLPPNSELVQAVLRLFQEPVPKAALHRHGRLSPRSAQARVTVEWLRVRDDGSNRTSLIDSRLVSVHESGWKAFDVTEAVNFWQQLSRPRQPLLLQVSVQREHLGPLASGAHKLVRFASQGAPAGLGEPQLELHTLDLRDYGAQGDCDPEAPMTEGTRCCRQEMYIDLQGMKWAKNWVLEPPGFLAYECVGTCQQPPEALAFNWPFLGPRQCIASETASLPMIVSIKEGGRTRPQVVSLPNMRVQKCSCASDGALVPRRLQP
row,SMILES,composite z-score
1,CO[C@H]1COC(=O)[C@H](C)NC(=O)CC=C[C@@H](C)[C@H](NS(=O)(=O)c2ccc(C)cc2)COC(=O)[C@@H](OCc2ccccc2)C=C[C@@H]1C,0.449
2,COCCCNC(=O)[C@@]1(Sc2ccc(C)cc2)CC(=O)N(Cc2cc(C(F)(F)F)cc(C(F)(F)F)c2)[C@@H]1c1ccc(CO)cc1I,-1.28
3,CO[C@H]1COC(=O)CC=C[C@H](C)[C@@H](OC)COC(=O)[C@H](Cc2ccccc2)NC(=O)CC=C[C@@H]1C,1.12
4,COCCOC(=O)N1C(=O)[C@@]2(c3cc(C#CCCO)ccc31)[C@H](C(=O)N1CCCCCCC1)[C@H]1C(=O)O[C@H](c3ccccc3)[C@H](c3ccccc3)N1[C@@H]2c1ccc(O)cc1,0.383
5,Cc1ccc(N2C(=O)c3ccccc3[C@@H](C(=O)NCc3ccccc3)[C@@H]2c2ccc(CO)cc2)nc1,-0.292
6,O=C1C2C=CC(C(O)C(c3ccccc3)c3ccccc3)N(Nc3ccc([N+](=O)[O-])cc3)C2C(=O)N1c1ccccc1 (configuration not stated),0.737

# Molecular target: Calmodulin-1 (Homo sapiens) (UniProt P0DP23)
# Experiment: small molecules binding calmodulin-1 with EGTA – biochemical, small-molecule microarray, Cy5-labelled CALM1, profiling panel (AID 1111);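 further: labelled calmodulin applied in Tris saline Tween buffer holding calcium plus EGTA and DTT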
# Conditions: Cy5-CALM1 binding fluorescence, higher = more signal
row,SMILES,composite z-score
1,CO[C@H]1COC(=O)[C@@H](C)COC(=O)[C@H](Cc2ccccc2)NC(=O)CC=C[C@H]1C,-1.69
2,C=CCC(OC(C)=O)[C@@H]1[C@@H](N(Cc2cccc3ccccc23)C(=O)c2ccc(C)cc2)c2cc(OCCCO)ccc2N1C(=O)c1ccc(-c2ccccc2)cc1 (some centres not stated),-0.355
3,CC(C)[C@H]1NC(=O)[C@@]23C(=O)N[C@@H](Cc4ccccc4)C2[C@H](C)[C@@]2(C)O[C@H]2C3/C=C/C/C=C\CNC(=O)[C@H](C)NC1=O (some centres not stated),-0.703
4,CO[C@H]1COC(=O)[C@@H](Cc2ccccc2)NC(=O)[C@@H](C)COC(=O)CC=C[C@@H]1C,-2.36
5,CN1CCC(CCCO)=CC1C1CC1 (configuration not stated),-1.21
6,CC(C)[Si]1(C(C)C)OCc2cc(C3CC3)nc(-c3ccccc3)c21,-1.23
7,O=C1c2ccccc2[C@](Cc2ccccc2I)(C(=O)O)[C@H](c2ccc(CO)cc2)N1C1CCCCC1,1.61
8,C[C@@H]1NC(=O)CC=C[C@@H](C)[C@@H]2C=C[C@H](O)[C@@H](COC(=O)[C@H](C)NC(=O)CC=C[C@@H](C)[C@@H]3C=C[C@H](O)[C@@H](COC1=O)O3)O2,-0.417
9,C=CCc1cccc([C@@H]2[C@@H](C)CC[C@H]3C(=O)N4[C@H](c5cccc(CC=C)c5)[C@@H](C)CC[C@H]4C(=O)N23)c1,0.254
10,C=CC[C@@]12N=C(c3ccc(OCCCO)cc3)O[C@@H]1c1ccccc1CN(Cc1ccccc1)C2=O,1.06
11,COc1ccc([C@H]2C[C@H]3C(Br)=C[C@]2(OC)C(=O)[C@]32CO2)cc1,-0.408
12,C=CCOC(=O)[C@@H]1[C@H]2C(=O)O[C@H](c3ccccc3)[C@H](c3ccccc3)N2[C@H](c2ccc(OCCOC(=O)[C@H]3C[C@H]4C(=O)N5CCC[C@H]5C(=O)N4[C@H]3c3ccc(O)cc3)cc2)[C@@]12C(=O)Nc1ccccc12,1.27
13,CC(=O)NCCCC[C@@H]1NC(=O)[C@@H]2C[C@H](C(=O)NCc3ccc(F)cc3)[C@H](c3cccc(OCCO)c3)N2C1=O,-0.286
14,O=C(CS)NCCCCCNC(=O)[C@H]1C[C@H]2C(=O)N3CCC[C@H]3C(=O)N2[C@H]1c1ccc(O)cc1,1.45
15,C=C(COC)/C(=C/C[C@H](OC(C)=O)c1ccc(OCCO)cc1)c1cnc2ccccc2c1,0.339
16,COc1cc([C@@H]2N[C@H](C(=O)O)Cc3c2[nH]c2ccccc32)cc(OC)c1OC,-0.0344
17,C=CC[C@@]1(C(=O)N2CCOCC2)N=C(c2ccc(OCCCO)cc2)O[C@@H]1c1ccccc1,0.0981
18,COCCOC(=O)N1C(=O)[C@@]2(c3cc(C#CC4=CCCCC4)ccc31)[C@H](c1ccc(O)cc1)N1[C@H](c3ccccc3)[C@H](c3ccccc3)OC(=O)[C@H]1[C@@H]2C(=O)N1CCCCCCC1,1.11

row,SMILES,composite z-score
1,COCCOC(=O)N1C(=O)[C@@]2(c3cc(C#CC4=CCCCC4)ccc31)[C@H](C(=O)NC[C@H](O)c1ccccc1)[C@H]1C(=O)O[C@H](c3ccccc3)[C@H](c3ccccc3)N1[C@@H]2c1ccccc1OCCO,1.43
2,C=CC[C@]1(C(=O)NCC(O)CO)N=C(c2ccc(OCCCO)cc2)O[C@H]1c1ccccc1 (some centres not stated),1.66
3,C=CCC(OC(C)=O)[C@@H]1[C@@H](N(Cc2cc3ccccc3o2)C(=O)c2ccc(C)cc2)c2cc(OCCCO)ccc2N1C(=O)c1ccc2ccccc2n1 (some centres not stated),-0.197
4,CC(C)NC(=O)[C@@]1(Cc2ccccc2I)c2ccccc2C(=O)N(C2CCCCC2)[C@H]1c1ccc(CO)cc1,1.48
5,C=C[C@H](OC)[C@@H](OC(=O)Nc1ccc(SC)cc1)c1ccc(OC)c(O)c1,-0.414
6,CCc1cccc(NC(=O)O[C@H]2[C@H](OC(=O)Nc3ccccc3)[C@@H](OC(=O)Nc3ccccc3)[C@@H](OC)O[C@@H]2CO)c1,1.19
7,COCCOC(=O)N1C(=O)[C@@]2(c3cc(C#CCC(C(=O)OC)C(=O)OC)ccc31)[C@H](C(=O)N1CCN(c3ncccn3)CC1)[C@H]1C(=O)O[C@H](c3ccccc3)[C@H](c3ccccc3)N1[C@@H]2c1ccc(O)cc1,1.22
8,COc1ccc(-c2cc3c(c(-c4ccccc4)n2)[Si](C(C)C)(C(C)C)O[C@H]3c2ccccc2)cn1,0.136
9,CCC(=O)[C@]12O[C@@]3([C@@H]4C(=O)OCC[C@@H]41)N(Cc1ccccc1)C(C)=C(C(=O)OC)[C@@H](c1ccccc1)N3C2=O,-0.146
10,CO[C@@H]1COC(=O)[C@H](C)NC(=O)CC=C[C@@H](C)[C@H](NS(=O)(=O)c2ccc(C)cc2)COC(=O)CC=C[C@@H]1C,-0.356
11,CC(=O)Nc1ccc([C@H]2[C@H](C)CC[C@H]3C(=O)N4[C@@H](CC[C@@H](C)[C@@H]4c4ccc(NC(C)=O)cc4)C(=O)N32)cc1,0.184
12,C=CCN(C(=O)C1N(c2ccc(CCO)cc2)C(=O)C2C(C(=O)O)C3C=CC21O3)C(C)(C)C (configuration not stated),-0.428
13,CO[C@H]1COC(=O)[C@H](C)NC(=O)CC=C[C@@H](C)[C@H](NS(=O)(=O)c2ccc(C)cc2)COC(=O)[C@@H](OCc2ccccc2)C=C[C@@H]1C,-0.967
14,COCCCNC(=O)[C@@]1(Sc2ccc(C)cc2)CC(=O)N(Cc2cc(C(F)(F)F)cc(C(F)(F)F)c2)[C@@H]1c1ccc(CO)cc1I,-0.0999
15,CO[C@H]1COC(=O)CC=C[C@H](C)[C@@H](OC)COC(=O)[C@H](Cc2ccccc2)NC(=O)CC=C[C@@H]1C,-1.67
16,COCCOC(=O)N1C(=O)[C@@]2(c3cc(C#CCCO)ccc31)[C@H](C(=O)N1CCCCCCC1)[C@H]1C(=O)O[C@H](c3ccccc3)[C@H](c3ccccc3)N1[C@@H]2c1ccc(O)cc1,2.14
17,Cc1ccc(N2C(=O)c3ccccc3[C@@H](C(=O)NCc3ccccc3)[C@@H]2c2ccc(CO)cc2)nc1,-0.869
18,O=C1C2C=CC(C(O)C(c3ccccc3)c3ccccc3)N(Nc3ccc([N+](=O)[O-])cc3)C2C(=O)N1c1ccccc1 (configuration not stated),0.858
